Laboratory results: PubChem BioAssay AID504444 (National Center for Advancing Translational Sciences (NCATS), 2011)
Where “and” joins values, the source holds several entries; their conditions need not be identical. Equal values may be shown once. The whole screen tested about 360,000 compounds, of which about 7,500 (2.1%) were called active. Roughly 20% stayed inconclusive and do not appear here. Calls come from the whole dose curve; as a rule, active = well fitted inhibition curve with a large enough effect; inconclusive = small, poorly fitted or top-dose-only effect, or effect the other way; inactive = flat fitted curve, though single readings scatter. For the sample, actives were picked, then their nearest neighbours and some compounds at random.

assay: Nrf2 qHTS screen for inhibitors; details: A549 ARE-Fluc reporter, luciferase luminescence, 18-24 h; series mostly up to 46 µM; activity change, negative = inhibition: at the top concentration; note: nearly all actives have a fitted effect of over 60% in size
Procedure, shortened: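 Quantitative HTS in A549 cells stably bearing an antioxidant response element-firefly luciferase construct. Inhibition of Nrf2-driven transcription was scored by luminescence after 18-24 h of compound exposure at 37 °C.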
% is set by controls: 0 for no effect and ±100 for the full control effect; potency is the fitted concentration of half-maximal effect.

Activity change, negative = inhibition, inactive:
CCOc1ccc(-c2cc3nc(C4CCN(C(=O)OC(C)(C)C)CC4)c(C(=O)Nc4cccc(CC)c4)cn3n2)cc1 12.9%
COc1ccc(N(C)S(=O)(=O)c2cccc3nsnc23)cc1 -6.36%
COc1ccc(C(=O)NCCc2ccc(S(N)(=O)=O)cc2)cc1OC 22.1%
COc1ccc(-c2ccc3ncnc(NCc4cccs4)c3c2)cc1OC -24.9%
Cc1ccccc1NC(=O)c1ccccc1NS(=O)(=O)c1cccc2cccnc12 -4.28%
O=C(NCCCO)c1nn(-c2ccc(Cl)cc2)nc1CO -0.928%
COc1ccc(N2CCN(Cc3nc4c(c(=O)[nH]c(=O)n4C)n3Cc3ccc(Cl)cc3)CC2)cc1 2.8%
COc1ccc(C2=NC3(CCCCC3)N(CC(=O)Nc3ccc(C(C)C)cc3)C2=O)cc1 -25.8%
COc1ccccc1C(=O)Nc1c(C(=O)Nc2ccc(C)cc2)oc2ccccc12 11.1%
COc1ccc(Oc2coc3cc(OC(=O)c4cncc(Br)c4)ccc3c2=O)cc1 -23.2%
O=[N+]([O-])c1ccc(N=NNc2ccc([N+](=O)[O-])cc2)cc1 4.41%
CC1Sc2ccc(C(=O)NCc3ccccc3Cl)cc2NC1=O (centres undefined) -17.3%
CCCCNC(=O)C(C)N(CCN(C)C)C(=O)CCCN1C(=O)NC(c2ccc(Cl)cc2)C(C(=O)OCc2ccccc2)=C1C (centres undefined) 6.22%
Cc1ccc(N2CC(c3nnc(Cc4ccccc4Cl)o3)CC2=O)cc1 (centres undefined) 18.7%
CN(C)C(=O)CCc1ccc2c3c([nH]c2c1)[C@]1(CCc2ccccc2)[C@@H](C(=O)N2CCCCC2)C[C@H](CC(=O)NCCC2=CCCCC2)C(=O)N1CC3 0.72%
COc1ccc(Cn2c(C(=O)O)c(CNCc3cccc(OC)c3)c3ccc(C)cc32)cc1 -21.6%
COc1ccc(CCNC(=O)CCCCn2c(=O)c3ccccc3n(Cc3ccccc3)c2=O)cc1OC -8.95%
Cc1cccc(NC(=O)c2cccc(S(=O)(=O)N3CCCC3)c2)n1 2.33%
Cc1ccc(S(=O)(=O)N2CCN(C(=O)COC(=O)/C=C/c3cccc(Cl)c3)CC2)c(C)c1 4.76%
COC(=O)c1ccccc1NC(=O)c1cc(-c2ccccc2O)no1 -4.54%
Cc1ccc(C)c(S(=O)(=O)N(C)c2ccc(OC(=O)C3CCN(C(=O)c4ccc(F)cc4)CC3)cc2)c1 14.6%
COc1cccc2c1cc1c(=O)n(CC(=O)N3CCN(c4ccccc4)CC3)nc(C)n12 10.4%
COC(=O)COc1ccc(S(=O)(=O)Nc2ccc(NC(C)=O)cc2)cc1 10.2%
COc1ccc(NC(=O)c2cnc(NS(=O)(=O)c3ccccc3)nc2)cc1 -2.33%
COc1ccc(NS(=O)(=O)c2ccc(C(=O)Nc3c(C)n(C)n(-c4ccccc4)c3=O)cc2)cc1 -24.2%
COc1cc(OC)cc(C(=O)Nc2ccc(S(=O)(=O)Nc3cc(C)on3)cc2)c1 -16.9%
O=C(OCC#CCSc1nnc(-c2ccco2)o1)c1ccc(F)cc1 9.77%
CC(C)n1cnc2c(NCc3ccccc3)cc(OCC3CCN(C)CC3)cc21 -1.88%
Cc1ccc(NC(=O)c2ccc(Cl)nc2)cc1S(=O)(=O)N1CCOCC1 -8.85%
CCc1ccc(NC(=O)CCCc2nnc3n(CCCOC)c(=O)c4sccc4n23)cc1 -5.62%
O=C(c1cc2cc(F)ccc2[nH]1)N1CCN(c2ccc(F)cc2)CC1 2.46%
O=C(c1cncc(Br)c1)N1CCN(c2ccc([N+](=O)[O-])cc2)CC1 -24.1%
Cc1ccc(-n2c(=O)c3cccnc3n2CC(=O)Nc2ccccc2C(F)(F)F)cc1C 31.5%
CC(C)(C)OC(=O)C[C@@H]1C/C=C\C[C@@H](CC(=O)N(CCO)Cc2ccccc2)C(=O)N[C@H](Cc2ccccc2)COC1=O 5.23%
CCCn1c(=N)n(CC(O)COc2ccccc2OC)c2ccccc21 (centres undefined) 4.39%
CC(C)Cc1cc(C(=O)Nc2cc(Br)ccc2O)no1 18.3%
Cc1cc(C(=O)Nc2c(C)nn(Cc3ccccc3)c2C)on1 -3.05%
Cc1ccccc1Cn1nc(C)c(NC(=O)c2cc(-c3ccc(F)cc3)on2)c1C 5.95%
Cc1nn(Cc2ccc(F)cc2)c(C)c1NC(=O)c1cccnc1Cl -22.9%
COc1ccccc1CNC(=O)CCn1c(=O)sc2ccccc21 -9.65%
O=C(CN1C(=O)NC2(CCCCCC2)C1=O)NCc1ccc(F)cc1 -6.21%
Cc1ccc(C(=O)CSc2nc(-c3ccccc3)nc3c2CCCC3)c(C)c1 -6.25%
COc1ccc(OC)c(NC(=O)CSc2nc3ccccc3nc2N2CCCCC2)c1 -8.4%
C=CCOC(=O)c1ccccc1C(=O)OCC=C 0.689%
CN(C)c1ccc(C(=O)NCC(=O)OC(C(=O)Nc2cc(C(F)(F)F)ccc2Cl)c2ccccc2)cc1 (centres undefined) 6.05%
NC(=S)NN=C1CCCC(C(F)(F)F)C1 (centres undefined) 0.985%
NCCCNC(=S)NCCCN(Cc1ccc(Cl)cc1)c1ccc(Br)cn1 22.6%
COc1ccc(/C=C/C(=O)OCC(=O)N2CCN(S(=O)(=O)c3ccc(C)cc3C)CC2)cc1OC 0.413%
COc1cccc(-n2cc(C(=O)NCc3cccc(Cl)c3)c3ccccc3c2=O)c1 -15.8%
O=[N+]([O-])c1ccc(COc2ccccc2CN2CCOCC2)cc1 -26.8%
CC[C@@]1(C(=O)OC)N[C@H](CN(C)C(C)=O)[C@@H]2C(=O)N(C)C(=O)[C@@H]21 -0.744%
COc1ccc(-c2cc(C(F)(F)F)n3nc(-c4ccccc4)cc3n2)cc1OC -2.55%
CCn1cc(NC(=O)Nc2ccc(OC)c(OC)c2)c(C(N)=O)n1 3.77%
O=C(Nc1nnc(S(=O)(=O)N2CCCc3ccccc32)s1)c1cccc(F)c1 6.53%
CCC(=O)OCCNc1nc(-c2ccccc2)nc2ccccc12 10.9%
Cc1ccc(C(=O)OCC(=O)N2CCCCCC2)cc1S(=O)(=O)N1CCOCC1 8.03%
Cc1cc(C(=O)OCC(=O)Nc2nccs2)c2ccccc2n1 19.8%
CCOC(=O)/C(C#N)=C/c1ccc(N2CCCCC2)cc1 27.1%
Cc1ccc(C)c(Cn2c(C(=O)O)c(CNCc3cccs3)c3ccccc32)c1 -15.6%
O=C(NNS(=O)(=O)c1ccc(F)cc1)c1ccc([N+](=O)[O-])cc1Cl 5.13%
CC(C)c1ccc(S(=O)(=O)Nc2ccc(O)c(Sc3nc4ccccc4s3)c2)cc1 9.38%
Cc1nn(-c2ccccc2)c2c1C(c1ccc(F)cc1)C(C#N)=C(N)O2 (centres undefined) 11.2%
O=C(Nc1cccc(NC(=O)c2cccc(F)c2)c1)c1ccccc1 -21.7%
OCC(O)C1OCOC(C(O)CO)C1O (centres undefined) -10.3%
COc1cc2c(cc1OC)C(c1ccncc1)CC(=O)N2 (centres undefined) 9.55%
COc1cccc(Oc2ccc(N)cc2)c1 14.4%
Cc1ccccc1C(=O)Nc1sc2c(c1C(=O)N1CCC(C)CC1)CCCC2 3.62%
CN(C)C(=O)CCc1ccc2c3c([nH]c2c1)[C@]1(CCC2CCCC2)[C@@H](C(=O)N2CCOCC2)C[C@H](CC(=O)NCc2ccco2)C(=O)N1CC3 0.0719%
COc1cccc(C(=O)NC2CCN(C#N)CC2)c1 3.93%
CCn1cc(C(=O)N2CCN(c3cc(Cl)ccc3C)CC2)c(=O)c2cc(S(=O)(=O)N3CCCC3)ccc21 -10.7%
Cc1ccc(-c2nc3cccc(C)n3c2Nc2ccc3c(c2)OCCO3)cc1 -3.89%
CCOC(=O)C1=C(c2ccccc2)Nc2ncnn2C1c1ccc(Cl)cc1 (centres undefined) -3.16%
N#CCSc1nc2c(c(=O)n1Cc1ccccc1)C1(CCCC1)Cc1ccccc1-2 10.3%
COc1ccccc1-c1ccnc2[nH]n(-c3ccccc3)c(=O)c12 -1.14%
CCOC(=O)c1ccc(CSc2nnc3cc(C)c4ccccc4n23)cc1 15%
Cc1nnc(SCC(=O)N2CCN(c3ccccc3)CC2)n1-c1ccccc1 -13.8%
O=C(O)c1ccccc1/C=N/Nc1ccc(S(=O)(=O)Nc2ccc(Cl)cc2)cc1[N+](=O)[O-] -5.39%
Cc1ccc(NC(=O)c2ccc(S(=O)(=O)NCC3CCCO3)cc2)cc1C (centres undefined) 2.39%
CCCCNC(=O)Cn1c(SCc2cccc(Cl)c2)nc2ccncc21 13.2%
CCOC(=O)C1CCCN(C(=O)c2sc3nc(C)nc(N4CCOCC4)c3c2C)C1 (centres undefined) -3.67%
O=C(N/N=C/c1ccccn1)c1ccc(S(=O)(=O)N2CCCCCC2)cc1 -9.53%

Potency, active:
Cc1cccc(N2CCN(C(=O)c3cccc(N4C(=O)C5C6C=CC(C6)C5C4=O)c3)CC2)c1C (centres undefined) 18.4 µM
O=C(NCc1cccnc1)c1ccc(CS(=O)(=O)c2ccc(Br)cc2)o1 14.6 µM
CC(=O)OC(C)C[N+](C)(C)C (centres undefined) 0.461 µM
COC(=O)c1c(NC(=O)CCCC(=O)O)sc2c1CCCCC2 5.17 µM
CC1CCCCN1S(=O)(=O)c1ccc(C(=O)Nc2nnc(-c3cccs3)o2)cc1 (centres undefined) 13 µM
Cc1ccccc1-c1nc2cc(NC(=O)c3cccc(OCCC(C)C)c3)ccc2o1 6.51 µM
CC(C)(C)c1ccc(Oc2ccc(N)cc2)cc1 4.11 µM
CCN1/C(=C/c2ccc3ccc(C)cc3[n+]2CC)Sc2ccccc21 13 µM
CC1CCN(S(=O)(=O)c2ccc(NC(=O)C3CC(=O)N(c4ccccc4)C3)cc2)CC1 (centres undefined) 6.51 µM
O=C(C1CCCN(S(=O)(=O)c2ccccc2)C1)N1CCN(c2ccc(F)cc2)CC1 (centres undefined) 23.1 µM
CCN(CC)S(=O)(=O)c1ccc(N(C)Cc2ccc(C(F)(F)F)cc2)nc1 18.4 µM
CCC(=O)Nc1c(S(=O)(=O)c2ccccc2)c2nc3ccccc3nc2n1Cc1ccccc1 14.6 µM
CC(=O)N1c2ccc(S(=O)(=O)N3CCCC(C(=O)NCc4ccc(Cl)cc4)C3)cc2CC1C (centres undefined) 8.2 µM
O=[N+]([O-])c1ccccc1S(=O)(=O)Nc1cccc2cccnc12 5.8 µM and 11.6 µM
CN1CCN(S(=O)(=O)c2ccc(N3CCN(c4ccccc4O)CC3)c([N+](=O)[O-])c2)CC1 14.6 µM
COc1ccc(CCNC(=O)c2ccc(CS(=O)(=O)c3ccc(Br)cc3)o2)cc1OC 4.11 µM
CC(=O)c1cccc(NC(=O)c2nc(-c3ccccc3)n(-c3cccc(C)c3)n2)c1 18.4 µM
CCC(CC)COC(=O)C1=C(C)NC(=O)NC1c1ccc([N+](=O)[O-])cc1 (centres undefined) 25.9 µM
